Rows were chosen to be rich in hits. Some 4.1% of all compounds tested hit in one or more screens of this group.
PolyA inhibitor – polyadenylation inhibitors in yeast reporter cells, primary screen, luminescence, S. cerevisiae; 300,000 tested, 0.02% active; activity score, % at 12 µM; S. cerevisiae SKY197-pL101 polyadenylation reporter, beta-gal luminescence; efflux-impaired pdr1/pdr3 knockout yeast; score 100 = 6 SD above DMSO;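 active = lowest replicate activity score at least 50, where 100 means six control SD above control mean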;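 also: yeast exposed to compound for 9 h at 30 °C; higher score means more reporter readthrough which indicates perturbed polyadenylation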
hcDAF-12 act – H. contortus DAF-12 nuclear receptor activators, primary screen, cell-based, luminescence, HEK293, lit1-tk-luc reporter; HEK293 hcDAF-12 lit1-tk-luc reporter; 0% DMSO, 100% Δ7-dafachronic acid; activation, % at 6.8 µM; 370,000 tested, 1.4% active;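 active = activation above the mean of all tested compounds plus 3 SD, cut at about 5.5% in these data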;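 also: 100% = response to 3 µM Δ7-dafachronic acid high control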
ssDAF12 agonist – S. stercoralis DAF-12 nuclear receptor activators, primary screen, cell-based, luminescence, HEK293, GRIP1 co-expression, lit1-tk-luc; Nuclear hormone receptor DAF-12 (Strongyloides stercoralis); HEK293 ssDAF-12/GRIP1 lit1-tk-luc reporter; % of 3 µM dafachronic acid response; activation, % at 6.8 µM; 370,000 tested, 1% active; AID 652126, 2013;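 active = activation above the mean over all tested compounds plus 3 SD, cut at about 0.9% in these data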;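 also: 0% = DMSO-only wells and 100% = 3 µM delta7-dafachronic acid wells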
hgDAF-12 ag – H. glycines DAF-12 receptor agonists, primary screen, cell-based, luminescence, HEK293, GAL4 fusion, UAS-luciferase; Nuclear hormone receptor DAF-12 (Heterodera glycines), GAL4 fusion; HEK293 GAL4-hgDAF12 UAS-luciferase reporter, agonist luminescence; normalized to butyrate control; activation, % at 6.8 µM; 370,000 tested, 1.8% active;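 active = activation above a cutoff set at the mean of all screened compounds plus 3 SD, cut at about 10% in these data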;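 also: 0% = DMSO wells and 100% = sodium butyrate wells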
DAX1 inh-1 – DAX1 (NR0B1) inhibitors on StAR promoter, primary screen, cell-based, luminescence, SF-1 (NR5A1), full-length DAX-1; HEK293T StAR-luciferase reporter, SF-1/DAX-1 repression relief; inhibition, % at 6.8 µM; 370,000 tested, 1.1% active;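 active = inhibition above the mean over all tested compounds plus 3 SD, cut at about 3.6% in these data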;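 also: 0% = DAX-1 cells with DMSO and 100% = cells lacking DAX-1 with DMSO; higher inhibition means more luminescence from relief of DAX-1 repression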
DAX1 inh-2 – DAX1 (NR0B1) inhibitors, primary screen, cell-based, HEK293, Gal4-DAX1, luciferase luminescence; HEK293 Gal4-DAX1 luciferase reporter; 340,000 tested, 0.99% active; inhibition, % at 6.75 µM; Nuclear receptor subfamily 0 group B member 1 (Homo sapiens), P51843;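 active = inhibition above the mean over all tested compounds plus 3 SD, cut at about 4.2% in these data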;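 also: 0% = DAX1-transfected cells with DMSO and 100% = empty-vector control cells with DMSO; inhibition shows as a rise in luminescence from relieved DAX1 repression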
Target sequence (P51843 207-470 limits assumed): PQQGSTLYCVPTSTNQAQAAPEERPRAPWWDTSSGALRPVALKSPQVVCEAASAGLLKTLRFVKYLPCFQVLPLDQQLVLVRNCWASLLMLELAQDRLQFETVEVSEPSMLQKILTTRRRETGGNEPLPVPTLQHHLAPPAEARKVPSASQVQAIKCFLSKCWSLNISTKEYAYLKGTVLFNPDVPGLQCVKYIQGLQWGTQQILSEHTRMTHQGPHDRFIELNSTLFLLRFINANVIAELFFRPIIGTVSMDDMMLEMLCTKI
* = called active by the depositor; . = not tested or not shown.

SMILES	PolyA inhibitor	hcDAF-12 act	ssDAF12 agonist	hgDAF-12 ag	DAX1 inh-1	DAX1 inh-2
O=C(OC1C2C=CC1C1C(=O)NC21)c1ccccc1 (stereo not given)	.	-0.2	-0.6	-4.8	0.3	-0.4
OC(c1ccccc1)c1nc(-c2ccc3c(c2)OCO3)cs1 (stereo not given)	.	1.3	-0.8	13.2*	2.1	.
CC(=O)Nc1ccc(NC(C)=C(C#N)C#N)cc1	5.7	0.6	-1.0	-1.9	-0.2	4.3*
Cc1ccc(/C=N/OC(=O)c2c(C)noc2-c2snnc2C)cc1	3.8	0.0	-1.4	0.4	0.2	5.7*
Cc1ccc(NC(=O)Nc2ccc3c(c2)nnn3C)cc1C	-19.1	1.2	-0.9	2.2	0.7	5.3*
O=C(O/N=C(\c1ccccc1)c1ccncc1)c1ccccc1Cl	-27.8	1.2	-0.8	-0.5	0.1	0.0
Cc1nc(SCc2cccc(C(=O)O)c2)nc2c1CCCC2	-12.7	-5.2	-2.4	-9.1	-0.6	-1.1
CCOC(=O)[C@]12CCCCC/C=C\1N(CCc1ccc(Cl)cc1)C(=O)[C@H]2CC(=O)NCc1cccs1	.	-0.4	-0.9	0.0	-0.4	.
FC(F)(F)c1cnc(-c2cnc3c(-c4ccc(Cl)cc4)cnn3c2)c(Cl)c1	-13.9	-0.3	-1.6	1.6	-0.3	1.6
Cc1ccc(C(=O)Nc2ncn[nH]2)cc1	8.6	-1.2	-1.2	2.4	0.3	2.6
CCN(CC)CCn1c(NC(=O)c2ccc(C(F)(F)F)cc2)nc2ccccc21	3.7	0.1	-0.7	-0.3	-0.4	0.5
Cc1c(N2C(=O)c3ccc(Br)cc3C2=O)c(=O)n(-c2ccccc2)n1C	-10.1	-1.2	-1.1	-2.4	-0.4	5.4*
CCSc1ccc(-c2cccc([N+](=O)[O-])c2)nn1	-10.8	6.2*	-0.2	13.1*	2.1	0.1
COc1cccc(-c2cc3onc(-c4ccccc4)c3c(=O)n2C)c1	.	5.3	0.2	11.7*	2.6	1.8
Nc1[nH]c(C(=O)c2ccccc2)c(-c2ccc3ccccc3c2)c1C(=O)NCc1ccc(F)cc1	.	-0.3	0.0	-3.1	1.1	.
CCCc1cc(C(=O)Nc2nnc(C)s2)cs1	0.5	3.5	-0.2	10.7*	2.9	2.2
CC(C)CNC(=O)OCc1cn(Cc2c(F)cccc2F)nn1	.	-2.1	-0.8	0.3	-1.8	.
CCN(CC)c1ccc([C@H]2[C@@H]3CCCC[C@]3(O)CCN2CC(=O)NCc2ccco2)cc1	-6.4	-2.1	-1.4	0.0	-0.1	4.7*
CSc1ccc(CN2C(=O)NC3(CCCCC3)C2=O)cc1	-7.7	-1.9	-1.1	-2.3	-0.3	6.8*
COc1ccc(NC(=S)NNC(=O)c2cccs2)cc1	3.8	-1.2	-0.1	3.4	2.5	1.2
NC(=S)c1cc2cc(Br)ccc2oc1=O	-19.6	1.6	-2.0	2.0	-0.4	-0.1
Cc1cc(N2CCN(S(C)(=O)=O)C[C@@H]2C)ccc1N1CCN(Cc2ccccc2)[C@@H](C)C1	.	-2.2	-1.1	2.0	-1.2	.
O=C(NCc1ccccc1)[C@H]1CCCN1C(=O)[C@H]1CCCN1C(=O)c1ccc(F)cc1F	.	-0.5	0.0	1.0	0.6	.
Cn1c(CNc2nc3ccccc3n2C)nc2ccccc21	-9.5	3.3	-0.2	11.2*	1.8	-0.2
O=C(Nc1cccc2nsnc12)c1ccc2c(c1)OCCO2	0.8	5.6*	0.1	9.6	1.9	0.9
SMILES	PolyA inhibitor	hcDAF-12 act	ssDAF12 agonist	hgDAF-12 ag	DAX1 inh-1	DAX1 inh-2
COCCCN1C(=O)[C@H](CC(=O)NCCc2ccccc2OC)[C@]2(C(=O)OC)CCCCC=C12	.	-1.8	-1.0	3.1	-0.4	.
Cc1ccc(C)c(NC(=S)c2nc3ccccc3s2)c1	-21.8	5.8*	1.0*	2.1	-0.1	-1.8
CSc1cccc(NC(=O)CSc2ncccc2C(=O)Oc2cccc([N+](=O)[O-])c2)c1	-6.4	1.6	1.4*	2.8	-0.5	-0.5
Cc1ccc(C)c(OCCCC(=O)NC2CCCCC2)c1	-2.5	0.1	-2.0	1.9	0.3	1.9
O=C1C(Cl)=C(N2CCOCC2)C(=O)N1CCc1ccccc1	-29.5	4.0	-0.1	10.7*	1.4	1.9
COc1ccc(CCNC(=O)CSc2nc3[nH]ncc3c(=O)n2-c2ccc(C)c(Cl)c2)cc1OC	2.8	2.2	1.8*	0.1	-2.6	0.6
CC(C)[C@H](NC(=O)[C@@H]1Cc2c([nH]c3ccccc23)C2c3ccccc3C(=O)N21)C(=O)N1CCC[C@@H]1C(=O)O (stereo not given in full)	-7.0	5.7*	-0.3	0.6	-0.9	4.2
Cc1sc2nc[nH]c(=S)c2c1-c1ccccc1	8.3	0.3	-1.8	-3.4	-0.2	0.6
CCCNC(=O)c1cc(S(=O)(=O)N2CCc3ccccc32)cn1C	7.3	-3.9	-2.1	-5.2	-4.0	-1.5
COc1ccccc1CC(=O)Nc1ccc([N+](=O)[O-])cc1O	4.4	1.0	-0.3	-1.4	-0.3	5.9*
COc1ccc(/C=C/C(=O)Oc2ccc(/C=N/NC(=O)c3ccccc3)cc2)cc1OC	5.2	0.3	-0.3	5.7	0.1	4.2*
COc1ccc(/C=N/NC(=O)C[n+]2ccccc2)c(OC)c1OC	-7.2	-3.9	-1.7	-0.8	0.1	-0.1
Cc1cc(C)cc(NC(=O)CSc2nnc(-c3ccccc3C)o2)c1	-13.0	-1.5	-1.8	1.2	-0.9	0.2
CCCCCCC(=O)NC1CCCCN(C)C1=O (stereo not given)	.	0.2	-0.7	2.8	-0.9	.
O=c1cc(-c2ccccc2)oc2ccc(Cl)cc12	.	3.4	-1.1	8.5	3.9*	3.0
OCCN1CN(c2ccccc2)C(=S)N(c2ccccc2)C1	.	0.5	-1.7	-1.3	2.6	.
COCCNC(=O)C1(C)CCCN(CCOc2ccc(Cl)cc2)C1 (stereo not given)	.	-0.3	-1.6	-2.3	-0.1	.
C(#Cc1ccccc1)Cn1nnc2ccccc21	-8.4	0.1	-0.9	3.5	1.2	1.4

Screening data from PubChem BioAssay.
